Screens from PubChem.
The list is not random: actives were taken first. Their share in the collection is about 3.4%.
MITF inh = human MITF inhibition, primary screen; O75030; 650,000 compounds, 0.91% hits; AlphaScreen MITF homodimerization, bead proximity signal; AID 1259374; inhibition, % at 2.6 µM; in the data active = inhibition above about 50%;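 note: 0% = vehicle wells with protein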
TEAD-YAP block = TEAD-YAP interaction inhibition; inhibition, % at 9.12 µM; 640,000 compounds, 1.4% hits; HEK-TIYL cells, TEAD-Gal4/YAP UAS-luciferase luminescence; in the data active = inhibition above about 32%;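 note: 0% = median of test compound wells and 100% = reference inhibitor wells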
GPR151 ag = activates the human receptor GPR151; AID 1508602; activation, % at 11.2 µM; Q8TDV0; 650,000 compounds, 1% hits; PathHunter beta-arrestin GPR151 cells, luminescence; in the data active = activation above about 4.9%;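 note: 0% = median of compound wells and 100% = cells with positive control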
Target sequence (Q8TDV0 whole entry, looked up): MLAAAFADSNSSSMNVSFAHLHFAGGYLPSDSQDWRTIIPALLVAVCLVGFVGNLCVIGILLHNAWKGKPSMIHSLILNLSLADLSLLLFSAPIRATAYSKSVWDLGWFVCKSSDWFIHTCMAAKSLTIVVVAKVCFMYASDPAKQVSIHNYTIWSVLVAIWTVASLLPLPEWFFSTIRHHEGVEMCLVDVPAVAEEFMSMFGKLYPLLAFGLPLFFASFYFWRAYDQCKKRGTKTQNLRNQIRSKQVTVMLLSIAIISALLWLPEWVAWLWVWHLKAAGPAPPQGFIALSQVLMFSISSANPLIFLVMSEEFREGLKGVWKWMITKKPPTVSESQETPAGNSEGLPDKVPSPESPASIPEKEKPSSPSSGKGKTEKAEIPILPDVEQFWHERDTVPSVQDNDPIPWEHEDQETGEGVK
FBW7 activator = human FBW7 E3 ligase activation, primary screen; Q969H0; AlphaScreen FBW7–phospho-cyclin E peptide binding, activator screen; normalized activity (activation), % at 26.1 µM; 650,000 compounds, 0.13% hits; in the data active = normalized activity above about 1.9%;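 note: purified mutant Fbw7 with reduced substrate affinity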
Active calls of the source: *.

SMILES	MITF inh	TEAD-YAP block	GPR151 ag	FBW7 activator
COc1cc(C(N)=O)ccc1OCC(C)C	-2	0	0	0
CCOC(=O)/C(C#N)=C/c1cn(CCC#N)nc1-c1ccccc1	-3	-4	1	0
CCOC(=O)c1c(C)[nH]c(C(=O)N/N=C\c2ccc(Br)cc2)c1C	3	56*	2	0
CCOC(=O)C1CCN(c2nc(-c3ccc(Br)cc3)nc3ccccc23)CC1	0	7	1	0
COc1cc2c(-c3ccccc3Cl)nc3c(c(C)nn3-c3ccccc3)c2cc1OC	14	40*	0	0
CCn1nc(C(=O)OCc2c(C)noc2C)c2ccccc2c1=O	0	5	0	0
O=C(N/N=C/c1ccccc1)C(=O)Nc1ccccc1OC(F)(F)C(F)F	14	4	-1	0
O=C(Nc1nc2ccc([N+](=O)[O-])cc2s1)c1cccs1	8	-52	-1	0
CCn1cc(C(=O)N2CCN(Cc3nc(-c4ccc(F)cc4)cs3)CC2)c(=O)c2ccc(C)nc21	10	61*	-1	0
CCCCOc1ccc(/C=c2\sc3nc(-c4ccccc4OC(C)=O)nn3c2=O)cc1	-14	1	-1	0
O=c1oc2ccccc2cc1-c1cn(-c2ccccc2F)c(=S)[nH]1	-4	68*	-1	0
c1ccc(-n2cnc3c(NCc4nc5ccccc5[nH]4)nc(-c4csc5ccccc45)nc32)cc1	-3	-10	-1	6.9*
COc1cc(/C=C(\C#N)c2ccc([N+](=O)[O-])cc2)ccc1O	-14	5	1	0
O=[N+]([O-])c1cccc(/C=N/NC2=Nc3cccc4cccc2c34)c1	15	-35	-1	0
N#Cc1cc2cc3c(cc2nc1SCC(=O)Nc1ccccc1F)OCCO3	2	54*	1	0
COc1cc(C)nc(NC(=O)NS(=O)(=O)c2c(C)cc(C)nc2Cl)n1	5	0	0	0
CC(=O)COc1ccc2c(C(F)(F)F)cc(=O)oc2c1	-23	4	-1	0
O=C(CCC(=O)OCC(=O)c1ccc(Cl)c(Cl)c1)Nc1ccc(F)cc1	13	0	1	1
CC1=CC(C)(C)N2C(=O)C(=O)c3cc(OC(=O)C4CCCO4)cc1c32 (centres undefined)	12	57*	0	0
Cc1ccccc1NC(=O)CSc1nc2cc3c(cc2cc1C#N)OCCO3	7	58*	0	0
COc1ccc(Cl)cc1/C=C1/C(=O)ON=C1C	35	10	0	0
Cn1c2ccccc2c2nnc(N/N=C/c3ccccn3)nc21	45	36*	0	-1
Cc1ccc(OCC(=O)Nc2cccc(C(=O)O)c2)cc1	-10	69*	4	0
CCOc1ccc(-n2c(/C=C\c3cccc(C(F)(F)F)c3)nc3ccccc3c2=O)cc1	6	8	1	0
Cc1cc(C)c(C(=O)/C=C/c2ccccn2)c(=O)[nH]1	12	77*	-2	0
SMILES	MITF inh	TEAD-YAP block	GPR151 ag	FBW7 activator
Cc1nc2c3ccccc3nc(SCC(=O)Nc3ccc(Br)cc3)n2n1	5	4	0	0
O=C(Nc1nc2ccccc2s1)c1ccc(Cl)cc1Cl	-7	81*	-8	0
O=S(=O)(c1cccc(S(=O)(=O)N2CCc3ccccc32)c1)N1CCCC1	28	43*	-1	0
COc1ccc(OC)c(CN2CCN(S(=O)(=O)c3ccccc3[N+](=O)[O-])CC2)c1	37	-13	0	0
O=C(N/N=C\C(Br)=C\c1ccccc1)c1ccccn1	-5	0	-2	0
CCOC(=O)C1=C(C)N=c2s/c(=C\c3cc(C)n(-c4ccc(Cl)cc4)c3C)c(=O)n2C1c1ccc(OC)cc1 (centres undefined)	6	-4	0	0
CCOc1ccc(-c2ncccc2O)cc1	18	-37	0	0
CC(=O)Nc1ccc(Nc2nc(N3CCN(c4ccccn4)CC3)nc3c2ncn3C(C)C)cc1	12	28	-2	0
C/C(=N\NC(=S)Nc1ccc(F)cc1)c1ccc(O)cc1	12	-16	-2	0
COCc1cc(CN(C)C2CCCCC2)c(O)c2ncccc12	67*	74*	0	-2
c1ccc(CN2CCC(N3CCN(Cc4ccc5c(c4)OCO5)CC3)CC2)cc1	-5	10	0	1
COc1ccc(C2CC(=O)C3=C(C2)NC(C)=C(C(=O)OC(C)C)C3c2ccccc2F)cc1OC (centres undefined)	11	43*	0	0
